About 2,000 (36%) of roughly 5,500 compounds were called active. Inconclusive results (about 18%) are left out. Cut-off read from the data, not from the text of the source: active = normalized growth mostly below about 0.91 (no sharp cut-off); inconclusive = no clear call, values can overlap the other calls; inactive = mostly above about 0.92. Some of the results follow.
Assay: chemical genetic growth profiling, strain panel (AID 1159580);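 note: tested at 20 µM; growth read once vehicle control cultures reached saturation at 30 °C; 1 = growth at the plate median or of vehicle wells; lower values mean less growth of the strain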
Settings: S. cerevisiae deletion strains, growth OD

Measured: normalized growth

CC#CC1(O)CCC2C3CCC4=CC(=O)CCC4=C3C(c3ccc(N(C)C)cc3)CC21C (configuration not stated)
inactive: locus YAL021C, strain ccr4, stronger effect = lower value 0.982 | locus YAL026C, strain drs2, stronger effect = lower value 0.996 | locus YAL030W, strain snc1, stronger effect = lower value 0.989 | locus YBL061C, strain skt5, stronger effect = lower value 0.999 | locus YBR009C, strain hhf1, stronger effect = lower value 0.998 | locus YBR023C, strain chs3, stronger effect = lower value 0.993 | locus YBR171W, strain sec66, stronger effect = lower value 1.01 | locus YBR231C, strain swc5, stronger effect = lower value 1 | locus YBR279W, strain paf1, stronger effect = lower value 0.993 | locus YCL011C, strain gbp2, stronger effect = lower value 1 | locus YCL016C, strain dcc1, stronger effect = lower value 1.01 | locus YCL061C, strain MRC1, stronger effect = lower value 1.01 | locus YCL069W, strain vba3, stronger effect = lower value 1 | locus YCR088W, strain abp1, stronger effect = lower value 0.997 | locus YDL005C, strain med2, stronger effect = lower value 1.01 | locus YDL040C, strain nat1, stronger effect = lower value 0.997 | locus YDR001C, strain nth1, stronger effect = lower value 1 | locus YDR069C, strain doa4, stronger effect = lower value 0.994 | locus YDR137W, strain rgp1, stronger effect = lower value 1.01 | locus YDR159W, strain sac3, stronger effect = lower value 1.01 | locus YDR195W, strain ref2 1.07 | locus YDR297W, strain sur2, stronger effect = lower value 0.996 | locus YDR334W, strain swr1, stronger effect = lower value 1.02 | locus YDR335W, strain msn5, stronger effect = lower value 0.998 | locus YDR392W, strain spt3, stronger effect = lower value 0.966 | locus YEL003W, strain gim4, stronger effect = lower value 0.995 | locus YEL037C, strain rad23, stronger effect = lower value 0.99 | locus YEL061C, strain CIN8 (second series), stronger effect = lower value 1.01 | locus YER015W, strain faa2, stronger effect = lower value 0.996 | locus YER016W, strain bim1, stronger effect = lower value 0.996 | locus YER111C, strain swi4, stronger effect = lower value 1.01 | locus YER155C, strain BEM2 (second series), stronger effect = lower value 1.01 | locus YFR010W, strain ubp6, stronger effect = lower value 1.03 | locus YGL167C, strain pmr1, stronger effect = lower value 1 | locus YGL173C, strain kem1, stronger effect = lower value 1 | locus YGL227W, strain vid30, stronger effect = lower value 1.01 | locus YGL240W, strain doc1, stronger effect = lower value 0.987 | locus YGL253W, strain hxk2, stronger effect = lower value 1 | locus YHR013C, strain ard1, stronger effect = lower value 0.995 | locus YHR027C, strain rpn1, stronger effect = lower value 1 | locus YHR142W, strain chs7, stronger effect = lower value 0.997 | locus YJL092W, strain hpr5, stronger effect = lower value 1 | locus YJL095W, strain BCK1 (second series), stronger effect = lower value 0.998 | locus YJL115W, strain asf1, stronger effect = lower value 1.02 | locus YJL129C, strain trk1, stronger effect = lower value 0.946 | locus YJL154C, strain vps35, stronger effect = lower value 1 | locus YJL164C, strain tpk1, stronger effect = lower value 0.983 | locus YJL166W, strain qcr8, stronger effect = lower value 0.99 | locus YJL187C, strain SWE1, stronger effect = lower value 1.02 | locus YKL160W, strain elf1, stronger effect = lower value 0.99 | locus YKR026C, strain gcn3, stronger effect = lower value 0.993 | locus YKR091W, strain srl3, stronger effect = lower value 0.996 | locus YLL001W, strain dnm1, stronger effect = lower value 1.01 | locus YLL026W, stronger effect = lower value 0.999 | locus YLL041C, strain sdh2, stronger effect = lower value 1 | locus YLR027C, strain aat2, stronger effect = lower value 0.997 | locus YLR221C, strain rsa3, stronger effect = lower value 0.988 | locus YLR258W, strain gsy2, stronger effect = lower value 0.996 | locus YLR262C, strain YPT6 (second series), stronger effect = lower value 0.96 | locus YLR320W, strain mms22, stronger effect = lower value 1 | locus YLR342W, strain FKS1, stronger effect = lower value 0.995 | locus YLR357W, strain rsc2, stronger effect = lower value 1.13 | locus YLR370C, strain arc18, stronger effect = lower value 0.993 | locus YLR384C, strain iki3, stronger effect = lower value 0.996 | locus YML120C, strain ndi1, stronger effect = lower value 0.998 | locus YMR058W, strain fet3, stronger effect = lower value 1.02 | locus YMR125W, strain sto1, stronger effect = lower value 1.11 | locus YMR129W, stronger effect = lower value 0.991 | locus YMR205C, strain PFK2, stronger effect = lower value 0.998 | locus YMR231W, strain pep5, stronger effect = lower value 1 | locus YNL071W, strain lat1, stronger effect = lower value 1 | locus YNL209W, strain ssb2, stronger effect = lower value 0.993 | locus YNL248C, strain rpa49, stronger effect = lower value 1.07 | locus YNL322C, strain KRE1 (second series), stronger effect = lower value 1.01 | locus YNR049C, strain mso1, stronger effect = lower value 1 | locus YOR001W, strain rrp6, stronger effect = lower value 0.996 | locus YOR070C, strain gyp1, stronger effect = lower value 0.991 | locus YOR080W, strain dia2, stronger effect = lower value 1.01 | locus YOR083W, strain WHI5, stronger effect = lower value 0.976 | locus YOR106W, strain vam3, stronger effect = lower value 0.986 | locus YOR265W, strain rbl2, stronger effect = lower value 0.994 | locus YOR270C, strain vph1, stronger effect = lower value 0.924 | locus YOR290C, strain snf2, stronger effect = lower value 1.04 | locus YPL051W, strain arl3, stronger effect = lower value 0.988 | locus YPL078C, strain atp4, stronger effect = lower value 1.01 | locus YPL106C, strain sse1, stronger effect = lower value 0.964 | locus YPL240C, strain hsp82, stronger effect = lower value 0.985

Source: PubChem BioAssay AID1159580 (chemical genetic matrix, 2015)
